In PubChem BioAssay AID2314 (National Center for Advancing Translational Sciences (NCATS), 2010):
About 37,000 (12%) of roughly 300,000 compounds were called active. Cut-off read from the data, not from the text of the source: active = max response mostly above about 13% (no sharp cut-off); inactive = mostly below about 14%. The sample as a whole holds a higher share of actives than the screen did.

assay: Cycloheximide Counterscreen for Small Molecule Inhibitors of Shiga Toxin; details: cell reporter, cycloheximide protein synthesis inhibition counterscreen; stronger effect = higher value; note: read at 38.3 µM for the half of the compounds with a filed dose; 0% is about no effect

Compound	max response
O=C(NCc1ccccn1)c1cnc2sccn2c1=O	-2.63% (inactive)
COc1ccc(C2C(C(C)=O)=C(O)C(=O)N2c2nccs2)cc1 (stereo unspecified)	-3.41% (inactive)
COc1cccc(-n2c(N)cc(=O)nc2SCC(=O)Nc2cc(C)on2)c1	-3.66% (inactive)
O=C(NCCCn1ccnc1)c1cc(-c2ccccc2)on1	27.9% (active)
O=C(NC(c1ccccc1)c1ccccc1)N1CCN(CCO)CC1	-1.21% (inactive)
COc1ccc(-c2nn(-c3ccccc3)cc2C(=O)Nc2nccs2)cc1OC	-1.49% (inactive)
O=C(CN1C(=O)CSC1=O)N1CCCC(Nc2ccc(F)cc2)C1 (stereo unspecified)	-1.37% (inactive)
Cc1ccc(-n2c(SCC(=O)N3CCC(C(=O)O)CC3)nc3ccccc3c2=O)cc1C	25.2% (active)
COC(=O)C(C)n1cnc2c(nnn2-c2cccc(Cl)c2)c1=O (stereo unspecified)	-1.58% (inactive)
CC1=C(C)CC(C(=O)NC(C)CCc2ccccc2)C(C(=O)O)C1 (stereo unspecified)	12.4% (inactive)
Cc1cccc(NC(=O)c2nnn(-c3cccc(C(F)(F)F)c3)c2N)c1	19.9% (inactive)
Cc1cc2c(cc1C)N(Cc1ccccc1)C1=NCCCN12	-2.27% (inactive)
COc1ccc(C(=O)Nc2c(N)nc(SCC(=O)Nc3ccc(C(C)=O)cc3)[nH]c2=O)cc1	0.562% (inactive)
CC1CCCC(NC(=O)c2cccc(N3CCCC3=O)c2)C1C (stereo unspecified)	44.4% (active)
O=c1c2ccccc2nc(N/N=C/c2ccccc2)n1O	11.3% (inactive)
Cc1cccc(NC(=O)c2cc([N+](=O)[O-])ccc2N2CCN(C)CC2)c1	-4.47% (inactive)
CCOC(=O)c1ccc(NC(=O)CCn2c(=O)oc3ccccc32)cc1	9.25% (inactive)
CCN(CC)CCN1C(=O)C(=O)/C(=C(/O)c2ccccc2)C1c1ccccc1F (stereo unspecified)	-1.86% (inactive)
O=C(CSCC(=O)Nc1cccc([N+](=O)[O-])c1)Nc1ccccc1	7.14% (inactive)
Cc1cc(C(=O)N/N=C/c2cc([N+](=O)[O-])cc(C)c2O)n[nH]1	4.92% (inactive)
OC(c1nc2ccc(F)cc2[nH]1)C(O)c1nc2ccc(F)cc2[nH]1 (stereo unspecified)	-0.936% (inactive)
Cc1cc2[nH]ncc2cc1NC(=S)NC(=O)c1ccccc1	16.5% (active)
CCOc1ccc(N=Cc2c(O)n(-c3cccc(C)n3)c(=O)c3ccccc23)cc1	9.6% (inactive)

Compound	max response
Cc1nc2ccc(NC(=O)N3CCC(c4ccccc4)C3)cc2nc1C (stereo unspecified)	-1.48% (inactive)
O=C1C2C3C=CC(C4CC34)C2C(=O)N1/N=C/c1ccc(-c2ccccc2[N+](=O)[O-])o1 (stereo unspecified)	13.3% (active)
CN(C)CCOC1c2ccccc2-c2ccccc21	0.251% (inactive)
COc1cccc(NC(=O)NCCN2CCCCC2)c1	0.722% (inactive)
Cc1ccc(-c2ccc(/C=N/NC(=O)CN3CCOCC3)o2)cc1[N+](=O)[O-]	12.3% (inactive)
O=C(NC1CCN(S(=O)(=O)c2ccc(F)cc2)CC1)c1ccccc1	-0.862% (inactive)
O=S(=O)(c1ccccc1)c1nc(Cc2ccccc2)oc1N1CCOCC1	-5.23% (inactive)
COc1ccc(NC(=S)NCC2CCN(c3ccc(OC)cc3)C2)cc1 (stereo unspecified)	1.9% (inactive)
CN1C(=O)/C(=C\c2ccc(-c3ccccc3)o2)SC1=S	9.37% (active)
COc1ccc(/C=C(\NC(=O)c2ccc(OC)c(OC)c2)C(=O)NCCc2c[nH]c3ccccc23)cc1	-2.44% (inactive)
O=C(CN1C(=O)c2ccccc2C1=O)NCc1ccc(C(=O)O)cc1	-4.14% (inactive)
COc1ccc(CN2CCNC(=O)C2CC(=O)NCc2cn[nH]c2-c2ccccc2)c(F)c1 (stereo unspecified)	-3.59% (inactive)
COc1ccccc1Nc1nc(N)nc(CN(C)C2CCCCC2)n1	-1.19% (inactive)
COc1ccc(CCNC(=O)c2nnc(CS(=O)(=O)c3ccccc3)o2)cc1OC	-0.612% (inactive)
Cc1ccsc1C1C(C#N)=C(N)OC2=C1C(=O)CC(C)C2 (stereo unspecified)	-3.34% (inactive)
O=S1(=O)CCO[C@H]2Cc3ccccc3[C@H]2N1Cc1ccccc1	-1.34% (inactive)
O=C(c1cc(-c2cccs2)on1)N1CCCCC1	50.6% (active)
COc1cccc(C(O)Cc2nc3ccccc3n2C)c1OC (stereo unspecified)	20.6% (active)
CNC(=S)N/N=C/c1ccc(OCc2ccccc2)c(Br)c1	-5.52% (inactive)
CCc1nnc(NC(=O)CCCSc2nc3ccccc3[nH]2)s1	-1.42% (inactive)
Cc1ccc(S(=O)(=O)N2CCN(C)CC2)cc1C(=O)NC1CCCCC1	-0.406% (inactive)
CCCc1nc2ccccc2c(C(=O)OCC(=O)c2ccc3c(c2)NC(=O)CO3)c1CC	-2.81% (inactive)
CC1CCc2c(sc3nc4n(c(=O)c23)CCS4)C1 (stereo unspecified)	31.9% (inactive)

Compound	max response
CCOc1ccc(C(=O)Nc2ccc(S(=O)(=O)NCC3CCCO3)cc2)cc1OCC (stereo unspecified)	-3.06% (inactive)
Cn1cccc1Cc1nnc(SCC(=O)NCc2ccc3c(c2)OCO3)n1CCc1ccccc1	1.14% (inactive)
COCCCn1c(-c2cccs2)nc2nc3ccccc3nc21	8.97% (inactive)
Cc1cccc(C(=O)NC(=S)N(C)C2CCCCC2)c1	61% (active)
CCN(CC)C(=O)CSc1nnc(-c2cccc(OC)c2)o1	41% (active)
COc1ccc(Cl)cc1CSc1ncn[nH]1	1.38% (inactive)
CC(C)C[C@H]1CN=C(Nc2ccccc2)N1CC1CCCCC1	-4.32% (inactive)
CCC(C)[C@H]1COCCS(=O)(=O)N1Cc1ccc(C)cc1 (stereo partly specified)	1.06% (inactive)
O=C(CN1C(=O)COc2ccccc21)NCCN1CCc2ccccc2C1	4.27% (inactive)
CCOC(=O)CSc1nnc(CNc2nc(-c3ccccc3)cs2)n1C	-0.673% (inactive)
Cc1ccc(-n2c(C)cc(/C=N\NC(=O)CC(=O)NC(C)C)c2C)cc1	-4.19% (inactive)
O=C(Nc1cccc(C(F)(F)F)c1)c1ccc(N2CCNCC2)c([N+](=O)[O-])c1	0.923% (inactive)
CC(CN1CCOCC1)c1ccccc1 (stereo unspecified)	2.67% (inactive)
Cc1[nH][nH]c(=O)c1N=Nc1ccccc1	-2.86% (inactive)
O=C(Nc1c2c(nn1-c1ccccc1)CS(=O)(=O)C2)C1CCCC1	-1.45% (inactive)
COCC1CCN(C(=O)C2CCC(=O)N(CC3CCCCC3)C2)CC1 (stereo unspecified)	-2.01% (inactive)
O=C(c1cc(COc2cccc(C(F)(F)F)c2)on1)N1CCSCC1	-0.615% (inactive)
Cc1ccc(NC(=O)c2ccc(Oc3ncccn3)cc2)cc1	32.1% (active)
Brc1c(CSc2nncc3ccccc23)nc2ccccn12	38.5% (active)
CO/N=C(/CS(=O)(=O)c1ccc(Br)cc1)c1ccc(OC)cc1	0.74% (inactive)
CC(C)(C)C(=O)CSc1nc2ccccc2o1	34.5% (active)
CCOc1ccc2nc(N(CCN(C)C)C(=O)c3ccc4ccccc4c3)sc2c1	8.51% (inactive)
CSCCNC(=O)c1ccc2nc(Cc3ccccc3F)oc2c1	54.4% (active)

Compound	max response
CCOc1cc(-c2noc(CCCC(=O)NC3CCCCC3)n2)ccc1OC	-3.29% (inactive)
Cc1ccccc1OCC(=O)NNC(=O)c1cc(S(=O)(=O)N(C)C)ccc1N1CCCC1	-2.55% (inactive)
CC(=O)c1c(Nc2ccccc2)sc(C(=O)c2ccccc2)c1C	0.579% (inactive)
O=C(Nc1cccnc1)c1cc(Cl)ccc1Cl	1.75% (inactive)
Cc1sc2ncn(CC(=O)NCCCC(=O)N3CCN(c4ccccc4F)CC3)c(=O)c2c1C	-3.83% (inactive)
Cc1cc(-c2ccc(C)c(S(=O)(=O)NC(C)Cc3ccco3)c2)on1 (stereo unspecified)	17.2% (inactive)
COc1ccccc1N1CCN(c2ccc([N+](=O)[O-])nc2)CC1	12.7% (inactive)
COc1cc(/C=N\Nc2nc(-c3cccs3)c(NC(C)=O)s2)ccc1O	17.1% (active)
COc1ccc(NC(=O)c2sc(N3CCOCC3)nc2-c2ccccc2)c(OC)c1	-2.89% (inactive)
CC(NCc1nc2ccccc2n1C)C12CC3CC(CC(C3)C1)C2 (stereo unspecified)	-1.92% (inactive)
COC(=O)c1c(NC(=O)c2cccs2)sc2c1CCCC2	9.75% (inactive)
CCOC(=O)C1(Cc2cccc(OC)c2)CCCN(C(=O)CCSC)C1 (stereo unspecified)	28.4% (active)
O=C1NN(c2ccccc2)C(=O)/C1=C/c1ccc(-c2cccc(C(=O)O)c2)o1	21% (inactive)
COCC(=O)N1CCc2ccc(NC(=O)c3ccccc3Cl)cc2C1	-1.85% (inactive)
CN(C)c1nc(-c2cccnc2)nc(-c2ccc(Cl)cc2)c1C#N	-4.98% (inactive)
O=[N+]([O-])c1ccccc1/C=C/CN1CCCC(CO)C1 (stereo unspecified)	-1.17% (inactive)
O=c1[nH]c2ccc(S(=O)(=O)N3CCCC3)cc2[nH]1	-1.27% (inactive)
CC(=O)OCC(NC(=O)C(Cc1ccccc1)NC(=O)OC(C)(C)C)C1OC(n2ccc(=O)[nH]c2=O)C(OC(C)=O)C1OC(C)=O (stereo unspecified)	10.7% (inactive)
CC(C)n1c(=O)c(C=Nc2ccc(Br)cc2)c(O)n(Cc2ccco2)c1=O	-2.65% (inactive)
Cc1cc(O)ccc1-c1cnc2ccccc2n1	34.4% (active)
Cc1nnc(N/N=C/c2cccs2)[nH]c1=O	-2.07% (inactive)
Cc1ccccc1C(=O)NC(=S)NC1CC1	19.1% (active)
